Measured values from the supplement of paper PMC10849652.
About 8,800 targets were measured; listed, in parts, are those with a hit and a random draw of the rest. About 0.5% of all pairs of compound and target were hits.

Key:
Experiment in all cases: log2 fold change, soluble protein after heating vs DMSO (PISA); higher = thermal stabilisation; K562 lysate, 10 uM; active = over 0.2 and 3.5 SD of the protein, either way, in both replicates (recomputed)
[1] = compound: C=CC(=O)N1CCC[C@@H](n2nc(-c3ccc(Oc4ccccc4)cc3)c3c(N)ncnc32)C1 [ibrutinib]
Method in brief: (§1)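 Values give the log-two fold change in thermal stability against solvent controls, from duplicates. Crude K562 extract at 1 mg/mL protein, made by dounce homogenisation in PBS pH 7.4 with 1 mM MgCl2, was treated with 10 μM compound for 30 min. After 3 min heating across 48°C-58°C, aliquots were pooled, adjusted to 0.5% NP-40 at 4°C and centrifuged at 21,000xg for 90 min. The supernatant was measured by TMTpro 16plex LC-MS/MS with channel sums equalised.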

[2] = compound: CC(=O)c1cnc2ccc(-c3cc(Cl)c(O)c(Cl)c3)nc2c1N[C@H]1CC[C@H](CN(C)C)CC1
Method in brief: as §1

[3] = compound: CC(C)(C)Cn1c(N)nc2ccc(-c3[nH]c(C(C)(C)C)nc3-c3ccc(F)cc3)nc21 [ralimetinib]
Method in brief: as §1

[4] = compound: CC(C)(O)CC(=O)NCCn1ccc2ncnc(Nc3ccc(Oc4cccc(C(F)(F)F)c4)c(Cl)c3)c21
Method in brief: as §1

[5] = compound: CC(C)C1=C2N=C(C=C(N2N=C1)NCC3=CC=CC=C3)NCCCCCCN
Method in brief: as §1

[6] = compound: CC1=C(C(CC(=O)N1)C2=CC=C(C=C2)C(F)(F)F)C(=O)NC3=C(C=C4C(=C3)C=NN4)F
Method in brief: as §1

[7] = compound: CC1=C(C=C(C=C1)NC(=O)C2=CC(=CC=C2)C(C)(C)C#N)NC3=CC4=C(C=C3)N=CN(C4=O)C
Method in brief: as §1

[8] = compound: CC1=C(C=C(C=C1)NC(=O)C2=CC(=CC=C2)N(C)C)NC(=O)C3=CC=C(C=C3)O
Method in brief: as §1

[9] = compound: CC1=CC=C(C=C1)SC2=C3C=C(SC3=CN=C2)C(=O)N
Method in brief: as §1

[10] = compound: CCCS(=O)(=O)Nc1ccc(F)c(C(=O)c2c[nH]c3ncc(Cl)cc23)c1F
Method in brief: as §1

[11] = compound: CCN(CCCOc1ccc2c(Nc3cc(CC(=O)Nc4cccc(F)c4)[nH]n3)ncnc2c1)CCOP(=O)(O)O [barasertib]
Method in brief: as §1

[12] = compound: CC[C@@H]1C(=O)N(C)c2cnc(Nc3ccc(C(=O)NC4CCN(C)CC4)cc3OC)nc2N1C1CCCC1
Method in brief: as §1

[13] = compound: CC[C@@H]1C(=O)N(C)c2cnc(Nc3ccc(C(=O)N[C@H]4CC[C@H](N5CCN(CC6CC6)CC5)CC4)cc3OC)nc2N1C(C)C [volasertib]
Method in brief: as §1

[14] = compound: CCn1c(C(=O)N(C2CC2)C2CC2)cc2c3c(ncn3C)c(Nc3cc(C)n(C)n3)nc21
Method in brief: as §1

[15] = compound: CCn1cc(-c2ccnc3[nH]c(-c4cccc(CN(C)C)c4)cc23)c(-c2ccc(NC(=O)N(C)C)cc2)n1
Method in brief: as §1

[16] = compound: CN1CCC(CNc2ccc3ncc(-c4cccc(OC(F)(F)F)c4)n3n2)CC1
Method in brief: as §1

[17] = compound: CN1CCN(c2nc(C3=C(c4c[nH]c5ccccc45)C(=O)NC3=O)c3ccccc3n2)CC1 [sotrastaurin]
Method in brief: as §1

[18] = compound: CC1=C(C2=C(C=C1)C(=O)C3=CC=CC=C3N2CCCN)C
Method in brief: as §1

[19] = compound: CCCS(=O)(=O)Nc1ccc(F)c(C(=O)c2c[nH]c3ncc(-c4ccc(Cl)cc4)cc23)c1F [vemurafenib]
Method in brief: as §1

[20] = compound: CN1CCN(CCOc2cc(OC3CCOCC3)c3c(Nc4c(Cl)ccc5c4OCO5)ncnc3c2)CC1 [saracatinib]
Method in brief: as §1

Measured: log2 fold change

TMSB4X (UniProt P62328)
UniProt P62328, sequence (P62328 whole entry, looked up): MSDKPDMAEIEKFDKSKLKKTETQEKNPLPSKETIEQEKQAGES
inactive: [1] 0.519 | [2] -0.03 | [3] 0 | [4] -0.072 | [5] 0.033 | [6] 0.122 | [7] -0.025 | [8] 0.075 | [9] -0.064 | [10] -0.068 | [11] 0.056 | [12] 0.084 | [13] 0.104 | [14] -0.187 | [15] -0.191 | [16] 0.371 | [17] 0.205

TUBGCP5 (UniProt Q96RT8)
UniProt Q96RT8, sequence (Q96RT8 whole entry, looked up): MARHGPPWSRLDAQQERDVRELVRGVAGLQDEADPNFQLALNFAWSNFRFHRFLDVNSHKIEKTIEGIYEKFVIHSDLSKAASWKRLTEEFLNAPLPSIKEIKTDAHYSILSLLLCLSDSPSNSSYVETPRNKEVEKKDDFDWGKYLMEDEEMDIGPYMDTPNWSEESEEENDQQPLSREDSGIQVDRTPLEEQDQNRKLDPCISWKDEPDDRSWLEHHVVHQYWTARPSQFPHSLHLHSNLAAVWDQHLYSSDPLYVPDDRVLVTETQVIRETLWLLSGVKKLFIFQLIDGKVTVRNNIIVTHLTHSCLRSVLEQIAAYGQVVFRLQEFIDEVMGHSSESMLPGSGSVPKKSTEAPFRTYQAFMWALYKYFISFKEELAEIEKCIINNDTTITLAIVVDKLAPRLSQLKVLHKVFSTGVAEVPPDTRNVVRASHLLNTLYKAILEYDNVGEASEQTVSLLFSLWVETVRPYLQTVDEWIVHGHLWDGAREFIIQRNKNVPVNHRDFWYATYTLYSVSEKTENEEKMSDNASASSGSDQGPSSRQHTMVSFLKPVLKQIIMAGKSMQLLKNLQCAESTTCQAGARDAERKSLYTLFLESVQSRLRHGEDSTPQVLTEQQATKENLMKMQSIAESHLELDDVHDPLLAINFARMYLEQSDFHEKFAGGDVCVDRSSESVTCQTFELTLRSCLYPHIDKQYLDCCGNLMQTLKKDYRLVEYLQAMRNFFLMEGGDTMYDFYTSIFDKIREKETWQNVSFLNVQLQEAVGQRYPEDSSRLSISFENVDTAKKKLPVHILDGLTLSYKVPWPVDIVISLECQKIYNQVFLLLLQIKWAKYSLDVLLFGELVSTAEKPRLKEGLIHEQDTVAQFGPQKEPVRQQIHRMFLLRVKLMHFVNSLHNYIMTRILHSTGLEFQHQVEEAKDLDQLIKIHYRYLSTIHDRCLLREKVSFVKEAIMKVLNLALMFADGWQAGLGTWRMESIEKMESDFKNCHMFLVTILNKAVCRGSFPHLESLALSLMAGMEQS
inactive: [1] 0.036 | [2] 0.363 | [3] 0.038 | [4] 0.026 | [6] 0.009 | [18] 0.001 | [7] -0.007 | [8] -0.049 | [9] -0.118 | [19] -0.023 | [10] -0.351 | [11] -0.057 | [12] -0.204 | [13] 0 | [14] 0.004 | [15] -0.06 | [16] 0.088 | [20] -0.075 | [17] 0.033

TNIK isoform 5 (UniProt Q9UKE5)
UniProt Q9UKE5, sequence (Q9UKE5 whole entry, looked up): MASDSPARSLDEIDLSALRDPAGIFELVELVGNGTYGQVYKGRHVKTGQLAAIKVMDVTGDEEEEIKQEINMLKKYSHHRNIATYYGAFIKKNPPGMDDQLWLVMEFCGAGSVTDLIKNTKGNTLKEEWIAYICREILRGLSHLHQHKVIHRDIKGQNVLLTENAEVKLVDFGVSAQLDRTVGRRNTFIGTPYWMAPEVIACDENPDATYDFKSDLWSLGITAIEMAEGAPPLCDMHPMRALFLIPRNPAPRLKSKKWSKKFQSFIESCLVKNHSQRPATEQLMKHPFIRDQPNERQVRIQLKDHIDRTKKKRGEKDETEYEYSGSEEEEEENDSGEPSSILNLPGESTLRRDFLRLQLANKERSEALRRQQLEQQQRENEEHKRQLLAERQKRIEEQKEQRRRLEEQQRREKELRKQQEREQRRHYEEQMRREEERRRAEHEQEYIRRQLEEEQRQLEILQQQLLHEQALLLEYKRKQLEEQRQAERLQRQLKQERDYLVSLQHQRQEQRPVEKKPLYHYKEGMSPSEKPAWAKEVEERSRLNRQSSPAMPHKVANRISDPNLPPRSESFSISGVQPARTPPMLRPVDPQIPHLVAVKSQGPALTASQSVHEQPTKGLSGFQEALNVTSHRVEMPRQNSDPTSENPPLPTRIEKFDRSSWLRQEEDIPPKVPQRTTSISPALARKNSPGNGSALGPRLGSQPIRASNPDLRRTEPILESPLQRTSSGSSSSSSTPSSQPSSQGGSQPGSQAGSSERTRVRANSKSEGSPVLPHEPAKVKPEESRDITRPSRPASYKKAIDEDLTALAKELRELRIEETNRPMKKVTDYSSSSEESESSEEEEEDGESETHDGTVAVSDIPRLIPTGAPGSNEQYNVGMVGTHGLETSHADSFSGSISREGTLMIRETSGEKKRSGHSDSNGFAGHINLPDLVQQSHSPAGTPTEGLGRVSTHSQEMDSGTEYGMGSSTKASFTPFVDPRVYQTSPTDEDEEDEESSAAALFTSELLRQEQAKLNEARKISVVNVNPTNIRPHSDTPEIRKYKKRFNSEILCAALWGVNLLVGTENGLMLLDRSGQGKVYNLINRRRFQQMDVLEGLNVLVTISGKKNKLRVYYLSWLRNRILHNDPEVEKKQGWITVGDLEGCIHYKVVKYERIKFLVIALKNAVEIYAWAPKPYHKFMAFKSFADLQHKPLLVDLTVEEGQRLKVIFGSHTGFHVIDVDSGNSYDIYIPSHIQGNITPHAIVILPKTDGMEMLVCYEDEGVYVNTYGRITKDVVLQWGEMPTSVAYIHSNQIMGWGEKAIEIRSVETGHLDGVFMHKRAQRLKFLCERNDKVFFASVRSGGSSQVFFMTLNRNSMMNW
inactive: [1] 0.07 | [2] 0.345 | [3] 0.016 | [4] -0.026 | [18] -0.091 | [7] 0.276 | [8] -0.004 | [9] -0.136 | [10] -0.118 | [11] 0.021 | [13] -0.087 | [14] -0.059 | [15] -0.051 | [16] -0.065 | [20] 0.022 | [17] 0.034

TNIK (UniProt C9J338)
inactive: [1] 0.041 | [2] -0.076 | [5] 0.025 | [18] -0.042 | [7] 0.16 | [9] -0.114 | [19] 0.151 | [10] 0.064 | [11] 0.028 | [12] 0.171 | [13] -0.011 | [15] -0.51 | [16] 0.341 | [20] 0.033 | [17] -0.026

UCHL5 (UniProt Q5LJA9)
inactive: [1] 0.009 | [2] 0.078 | [3] -0.007 | [4] -0.113 | [5] 0.044 | [18] 0 | [7] 0.012 | [8] 0.035 | [9] 0.01 | [19] -0.021 | [10] -0.061 | [11] -0.01 | [12] -0.103 | [13] 0.03 | [14] -0.108 | [15] 0.019 | [16] 0 | [20] 0.023 | [17] 0.007

TMEM14C (UniProt Q9P0S9)
UniProt Q9P0S9, sequence (Q9P0S9 whole entry, looked up): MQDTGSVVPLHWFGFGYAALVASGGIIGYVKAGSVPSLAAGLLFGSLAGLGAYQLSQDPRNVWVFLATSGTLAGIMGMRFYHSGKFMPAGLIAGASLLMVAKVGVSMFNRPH
inactive: [1] 0.04 | [2] 0.085 | [3] 0.129 | [4] -0.077 | [5] -0.135 | [6] -0.047 | [18] -0.146 | [7] 0.048 | [8] 0.007 | [9] 0.152 | [19] 0.027 | [10] 0.087 | [11] -0.038 | [12] 0.129 | [13] 0.045 | [14] -0.053 | [20] -0.088 | [17] 0.06

TTC37 (UniProt Q6PGP7)
UniProt Q6PGP7, sequence (Q6PGP7 whole entry, looked up): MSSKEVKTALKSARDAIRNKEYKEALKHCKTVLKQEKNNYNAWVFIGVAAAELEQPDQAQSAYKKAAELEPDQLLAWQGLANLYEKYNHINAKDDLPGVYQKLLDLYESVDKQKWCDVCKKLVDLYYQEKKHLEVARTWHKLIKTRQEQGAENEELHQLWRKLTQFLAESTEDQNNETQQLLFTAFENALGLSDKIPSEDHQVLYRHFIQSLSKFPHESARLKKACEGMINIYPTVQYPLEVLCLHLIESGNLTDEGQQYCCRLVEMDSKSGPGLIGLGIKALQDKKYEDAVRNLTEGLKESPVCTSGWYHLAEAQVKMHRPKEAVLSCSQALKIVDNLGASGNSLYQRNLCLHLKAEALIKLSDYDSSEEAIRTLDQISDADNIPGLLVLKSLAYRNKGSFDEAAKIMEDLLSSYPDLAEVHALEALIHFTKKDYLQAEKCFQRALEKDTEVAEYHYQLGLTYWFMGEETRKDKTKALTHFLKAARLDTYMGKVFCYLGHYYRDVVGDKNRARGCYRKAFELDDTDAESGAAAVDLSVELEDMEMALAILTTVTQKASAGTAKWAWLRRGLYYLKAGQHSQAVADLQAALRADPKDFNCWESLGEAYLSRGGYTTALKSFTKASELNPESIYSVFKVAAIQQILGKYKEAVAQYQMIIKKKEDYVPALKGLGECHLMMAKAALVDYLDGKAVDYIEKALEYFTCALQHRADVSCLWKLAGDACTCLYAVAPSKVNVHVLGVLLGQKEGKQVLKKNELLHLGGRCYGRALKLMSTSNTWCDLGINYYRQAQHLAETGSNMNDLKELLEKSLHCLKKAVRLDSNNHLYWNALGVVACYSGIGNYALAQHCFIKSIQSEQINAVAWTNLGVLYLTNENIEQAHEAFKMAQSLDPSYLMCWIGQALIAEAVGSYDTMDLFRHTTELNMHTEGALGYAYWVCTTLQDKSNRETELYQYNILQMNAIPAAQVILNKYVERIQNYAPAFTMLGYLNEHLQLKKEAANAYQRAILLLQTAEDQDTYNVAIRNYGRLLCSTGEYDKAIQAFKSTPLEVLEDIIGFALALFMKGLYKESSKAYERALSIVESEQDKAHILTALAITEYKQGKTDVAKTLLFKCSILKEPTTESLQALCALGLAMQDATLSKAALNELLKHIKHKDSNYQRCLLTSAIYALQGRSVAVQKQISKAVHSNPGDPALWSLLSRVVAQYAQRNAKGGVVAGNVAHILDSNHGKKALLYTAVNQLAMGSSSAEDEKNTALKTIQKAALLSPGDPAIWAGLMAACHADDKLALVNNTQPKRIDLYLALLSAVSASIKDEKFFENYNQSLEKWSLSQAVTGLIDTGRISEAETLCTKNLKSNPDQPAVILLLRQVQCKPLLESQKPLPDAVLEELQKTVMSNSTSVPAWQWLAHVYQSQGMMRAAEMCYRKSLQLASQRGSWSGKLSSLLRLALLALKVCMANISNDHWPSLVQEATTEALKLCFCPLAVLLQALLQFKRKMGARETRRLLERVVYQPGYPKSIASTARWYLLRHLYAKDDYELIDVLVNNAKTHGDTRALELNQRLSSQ
inactive: [1] 0.012 | [2] 0.047 | [3] -0.024 | [4] 0.012 | [5] -0.012 | [6] -0.019 | [18] -0.188 | [7] 0.154 | [8] -0.043 | [9] -0.15 | [19] 0.053 | [10] -0.068 | [11] 0.018 | [13] 0.011 | [14] 0.045 | [20] 0.013 | [17] -0.019

TUBB4A (UniProt M0QYM7)
inactive: [1] 0.092 | [2] 0.049 | [3] 0.103 | [4] -0.117 | [5] 0.005 | [6] -0.102 | [7] 0.13 | [8] 0.102 | [9] 0.024 | [19] 0.019 | [10] -0.099 | [11] 0.315 | [12] -0.193 | [13] -0.069 | [14] -0.053 | [15] -0.772 | [16] 0.448 | [17] 0.111

TTC27 (UniProt Q6P3X3)
inactive: [1] -0.025 | [2] 0.017 | [3] -0.012 | [4] 0.046 | [5] 0.02 | [6] 0 | [18] -0.011 | [7] -0.012 | [8] 0.034 | [9] 0.042 | [19] 0.015 | [10] 0.007 | [11] 0.028 | [12] -0.07 | [13] -0.074 | [14] 0.015 | [15] -0.085 | [16] -0.058 | [20] 0.055 | [17] 0.051
